# Data published in PubChem BioAssay.
# Activity calls are given as the source filed them. Unless noted, how the calls were made is not given here.
# What was measured:
# [1] = tested on: Wnt5a (protein binding on small-molecule microarray); test: Wnt5a binders on small-molecule microarray, primary screen, biophysical, 635/667 nm fluorescence (AID 1142); conditions: 635 nm fluorescence, higher = more signal;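 further: fluorescence read at 667 nm with signal to noise per printed feature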
# [2] = cell viability in Huh7 cells, primary screen, cytotoxicity control for HCV replication inhibitor project, CellTiter-Glo luminescence, basal, 48 h (AID 1143); conditions: Huh7 HCV replicon, higher = more signal, called active from +8 up or from −8 down;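 further: Huh7 hepatoma cells carrying a hepatitis C replication reporter with no stimulus; test concentration not given here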
# [3] = P. aeruginosa biofilm formation inhibitors, primary screen, PAO1 strain, BacTiter-Glo luminescence, LB-PBS (AID 1144); conditions: 12 h, higher = more signal
# [4] = CREB reporter modulators without forskolin, primary screen, cell-based, PC12, CRE-LacZ reporter, unstimulated (AID 1145); conditions: no forskolin, luminescence, 4.5 h, higher = more signal, called active from +8 up or from −8 down
# [5] = CREB reporter modulators under forskolin, primary screen, cell-based, PC12, CRE-LacZ reporter, forskolin-stimulated (AID 1146); conditions: luminescence, 4.5 h, higher = more signal, called active from +8 up or from −8 down;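 further: PC12 cells with 6xCRE LacZ reporter stimulated by forskolin 10 µM; beta-galactosidase reporter signal reflecting CREB driven transcription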
# [6] = molecular target: Streptavidin (Streptomyces avidinii) (UniProt P22629); test: streptavidin binders on small-molecule microarray, primary screen, artefact control for SMM compound annotation, biophysical, 635/667 nm fluorescence (AID 1147); conditions: streptavidin binding, higher = more signal;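 further: signal reflects streptavidin binding to arrayed compounds as a control protein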
# Sequence of Streptavidin (Streptomyces avidinii) (P22629 whole entry, looked up): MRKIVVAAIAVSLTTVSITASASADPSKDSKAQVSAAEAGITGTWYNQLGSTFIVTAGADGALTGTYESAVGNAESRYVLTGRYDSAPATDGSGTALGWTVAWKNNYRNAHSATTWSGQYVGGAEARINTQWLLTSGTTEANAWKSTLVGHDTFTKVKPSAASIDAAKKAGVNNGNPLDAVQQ
# [7] = small-molecule binders of probe aInhba, primary screen, biochemical, small-molecule microarray, 635/667 nm fluorescence (AID 1148); conditions: higher = more signal;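 further: score merges 667nm spot fluorescence with signal-to-noise for antibody binding to printed compounds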
# Torsin-1A (Homo sapiens) [8] = molecular target: Torsin-1A (Homo sapiens) (UniProt O14656); test: torsin A binders from cell lysate, primary screen, small-molecule microarray, wild-type, 635/667 nm (AID 1149); conditions: COS7 hTOR1A-WT lysate, 635 nm fluorescence, higher = more signal
# Sequence of Torsin-1A (Homo sapiens) (O14656 whole entry, looked up): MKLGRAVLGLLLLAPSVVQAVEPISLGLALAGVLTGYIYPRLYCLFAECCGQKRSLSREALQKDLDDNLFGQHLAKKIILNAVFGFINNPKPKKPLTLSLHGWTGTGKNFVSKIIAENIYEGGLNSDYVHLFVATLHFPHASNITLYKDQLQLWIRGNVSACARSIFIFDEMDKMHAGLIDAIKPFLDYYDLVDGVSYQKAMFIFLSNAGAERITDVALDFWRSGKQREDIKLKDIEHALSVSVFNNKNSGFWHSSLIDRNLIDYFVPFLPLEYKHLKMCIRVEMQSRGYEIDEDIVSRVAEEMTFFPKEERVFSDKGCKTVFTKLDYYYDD
# Torsin-1A (Homo sapiens) [9] = molecular target: Torsin-1A (Homo sapiens) (UniProt O14656); test: small-molecule binders of mutant TOR1A in lysate, primary screen, cell lysate, small-molecule microarray, COS7 lysate, 635/667 nm fluorescence (AID 1150); conditions: COS7 hTOR1A mutant lysate, 635 nm fluorescence, higher = more signal;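 further: score pools 667 nm emission and signal to noise measuring lysate protein binding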
# [10] = tested on: Sonic hedgehog protein (Shh); test: small-molecule binders of Shh protein, primary screen, biochemical, small-molecule microarray, 635/667 nm fluorescence (AID 1151); conditions: small-molecule microarray binding, 635 nm fluorescence; higher = more signal;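 further: Shh protein binding to compounds spotted on small-molecule microarray slides; score combines spot fluorescence intensity with signal-to-noise across triplicate slides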
compound,measurement,setting,value
C=CCOC(=O)[C@@H]1[C@H]2C(=O)O[C@H](c3ccccc3)[C@H](c3ccccc3)N2[C@H](c2ccc(OCCOC(=O)[C@H]3C[C@H]4C(=O)N[C@@H](CCCCNC(C)=O)C(=O)N4[C@H]3c3ccc(O)cc3)cc2)[C@@]12C(=O)Nc1ccc(I)cc12,composite z-score,[1],0.728
same,z-score,[2],-0.317 (inactive)
same,z-score,[3],0.645 (inactive)
same,z-score,[4],0.549 (inactive)
same,z-score,[5],0.906 (inactive)
same,composite z-score,[6],0.0984
same,composite z-score,[7],0.0073
same,composite z-score,Torsin-1A (Homo sapiens) [8],1.32
same,composite z-score,Torsin-1A (Homo sapiens) [9],1.29
same,composite z-score,[10],2.07
C=C(CCCC)/C(=C/C[C@@H](OC(=O)c1ccncc1)c1cccc(OCCO)c1)c1cc(C(=O)OC)ccc1OC,composite z-score,[1],0.153
same,z-score,[2],-1.36 (inactive)
same,z-score,[3],-1.04 (inactive)
same,z-score,[4],13.4 (active)
same,z-score,[5],-1.47 (inactive)
same,composite z-score,[6],0.788
same,composite z-score,[7],0.0852
same,composite z-score,Torsin-1A (Homo sapiens) [8],1.13
same,composite z-score,Torsin-1A (Homo sapiens) [9],0.76
same,composite z-score,[10],1.47
COC(=O)[C@@]1(Cc2ccccc2)[C@H]2c3cc(C(=O)N4CCCC4)n(CCN4CNCC4=O)c3C[C@H]2CN1C(=O)c1ccccc1,composite z-score,[1],-0.042
same,z-score,[2],-0.119 (inactive)
same,z-score,[3],0.351 (inactive)
same,z-score,[4],-0.182 (inactive)
same,z-score,[5],-0.768 (inactive)
same,composite z-score,[6],2.04
same,composite z-score,[7],0.202
same,composite z-score,Torsin-1A (Homo sapiens) [8],-0.0625
same,composite z-score,Torsin-1A (Homo sapiens) [9],1.02
same,composite z-score,[10],-0.535
C[N+](C)(C)CCCCNC(=O)[C@H]1C[C@H]2C(=O)NCC(=O)N2[C@H]1c1cccc(OCCO)c1,composite z-score,[1],0.668
same,z-score,[2],0.148 (inactive)
same,z-score,[3],-0.722 (inactive)
same,z-score,[4],0.419 (inactive)
same,z-score,[5],-0.153 (inactive)
same,composite z-score,[6],0.0924
same,composite z-score,[7],-0.0044
same,composite z-score,Torsin-1A (Homo sapiens) [8],1.21
same,composite z-score,Torsin-1A (Homo sapiens) [9],0.961
same,composite z-score,[10],2.17
COC(=O)C1=CC(c2ccc(CO)cc2)=CC(c2cccs2)N(Cc2cccc(OC(F)(F)F)c2)C=C1C(=O)OC (stereo not given),composite z-score,[1],0.0365
same,z-score,[2],-3.08 (inactive)
same,z-score,[3],0.714 (inactive)
same,z-score,[4],0.0924 (inactive)
same,z-score,[5],-0.287 (inactive)
same,composite z-score,[6],2.29
same,composite z-score,[7],0.248
same,composite z-score,Torsin-1A (Homo sapiens) [8],0.947
same,composite z-score,Torsin-1A (Homo sapiens) [9],0.76
same,composite z-score,[10],0.381
Cc1ccc([C@@H]2CC=C(C(=O)O)[C@H](c3ccccc3)N2S(=O)(=O)c2ccc(C)cc2)cc1,composite z-score,[1],0.382
same,z-score,[2],-0.385 (inactive)
same,z-score,[3],0.134 (inactive)
same,z-score,[4],0.332 (inactive)
same,z-score,[5],-0.311 (inactive)
same,composite z-score,[6],1.77
same,composite z-score,[7],0.277
same,composite z-score,Torsin-1A (Homo sapiens) [8],0.385
same,composite z-score,Torsin-1A (Homo sapiens) [9],0.528
same,composite z-score,[10],0.157
O=C/C=C/c1ccccc1Cl,composite z-score,[1],-0.159
same,z-score,[2],-0.724 (inactive)
same,z-score,[3],-0.904 (inactive)
same,z-score,[4],-0.0243 (inactive)
same,z-score,[5],-0.468 (inactive)
same,composite z-score,[6],0.143
same,composite z-score,[7],0.0705
same,composite z-score,Torsin-1A (Homo sapiens) [8],-0.342
same,composite z-score,Torsin-1A (Homo sapiens) [9],0.081
same,composite z-score,[10],-0.0129
CCC1=C2CN(Cc3ccccc3Br)[C@@H]([C@@H](O)Cc3ccccc3)C2C=CCC1 (stereo not given in full),composite z-score,[1],0.0361
same,z-score,[2],-5.22 (inactive)
same,z-score,[3],-0.709 (inactive)
same,z-score,[4],2.12 (inactive)
same,z-score,[5],4.84 (inactive)
same,composite z-score,[6],0.721
same,composite z-score,[7],-0.105
same,composite z-score,Torsin-1A (Homo sapiens) [8],0.476
same,composite z-score,Torsin-1A (Homo sapiens) [9],0.212
same,composite z-score,[10],0.675
CC(C)C[C@@H]1NC(=O)[C@H]2C[C@@H](C(=O)NCCCCCC[N+](C)(C)C)[C@@H](c3ccc(O)cc3)N2C1=O,composite z-score,[1],-0.266
same,z-score,[2],-0.0365 (inactive)
same,z-score,[3],-0.337 (inactive)
same,z-score,[4],-0.122 (inactive)
same,z-score,[5],-0.281 (inactive)
same,composite z-score,[6],-0.308
same,composite z-score,[7],-0.0719
same,composite z-score,Torsin-1A (Homo sapiens) [8],0.87
same,composite z-score,Torsin-1A (Homo sapiens) [9],0.951
same,composite z-score,[10],1.7
C[C@H]1C2[C@H](Cc3ccccc3)NC(=O)[C@]23C(=O)N[C@H](Cc2ccccc2)C(=O)N[C@@H](Cc2ccccc2)C(=O)NC/C=C\C/C=C/C3[C@@H]2O[C@]12C (stereo not given in full),composite z-score,[1],0.0327
same,z-score,[2],-3.18 (inactive)
same,z-score,[3],0.593 (inactive)
same,z-score,[4],0.311 (inactive)
same,z-score,[5],-1.85 (inactive)
same,composite z-score,[6],-0.214
same,composite z-score,[7],0.173
same,composite z-score,Torsin-1A (Homo sapiens) [8],-0.0236
same,composite z-score,Torsin-1A (Homo sapiens) [9],0.147
same,composite z-score,[10],1.65
COc1ccc([Si](C)(C)[C@H]2[C@H](CC(=O)N(CCO)Cc3ccccc3)O[C@@]3(C(=O)N(C)c4ccccc43)[C@@H]2C)cc1,composite z-score,[1],0.321
same,z-score,[2],-5.59 (inactive)
same,z-score,[3],-0.306 (inactive)
same,z-score,[4],4.69 (inactive)
same,z-score,[5],0.0125 (inactive)
same,composite z-score,[6],0.153
same,composite z-score,[7],-0.0986
same,composite z-score,Torsin-1A (Homo sapiens) [8],0.0317
same,composite z-score,Torsin-1A (Homo sapiens) [9],0.83
same,composite z-score,[10],1.65
COCCOC(=O)N1C(=O)[C@@]2(c3cc(C#CCC(C(=O)OC)C(=O)OC)ccc31)[C@H](c1ccccc1OCCO)N1[C@H](c3ccccc3)[C@H](c3ccccc3)OC(=O)[C@H]1[C@@H]2C(=O)N1CCCCCCC1,composite z-score,[1],1.16
same,z-score,[2],-1.66 (inactive)
same,z-score,[3],-0.129 (inactive)
same,z-score,[4],-0.329 (inactive)
same,z-score,[5],0.0965 (inactive)
same,composite z-score,[6],2.45
same,composite z-score,[7],0.628
same,composite z-score,Torsin-1A (Homo sapiens) [8],1.29
same,composite z-score,Torsin-1A (Homo sapiens) [9],0.96
same,composite z-score,[10],1.66
C=C(C(=O)CC[C@H](OC(=O)c1ccccc1-c1ccccc1C(=O)O)c1ccc(CO)o1)C(C)C,composite z-score,[1],0.416
same,z-score,[2],0.559 (inactive)
same,z-score,[3],-1.11 (inactive)
same,z-score,[4],0.406 (inactive)
same,z-score,[5],2.42 (inactive)
same,composite z-score,[6],0.194
same,composite z-score,[7],-0.0933
same,composite z-score,Torsin-1A (Homo sapiens) [8],0.427
same,composite z-score,Torsin-1A (Homo sapiens) [9],0.669
same,composite z-score,[10],1.71
CCCC[C@@H]1C[C@H]1[C@@H](NC(=O)c1ccccc1)c1ccccc1C(F)(F)F,composite z-score,[1],0.175
same,z-score,[2],0.0018 (inactive)
same,z-score,[3],-0.0632 (inactive)
same,z-score,[4],1.73 (inactive)
same,z-score,[5],1.17 (inactive)
same,composite z-score,[6],1.84
same,composite z-score,[7],0.319
same,composite z-score,Torsin-1A (Homo sapiens) [8],-0.113
same,composite z-score,Torsin-1A (Homo sapiens) [9],0.322
same,composite z-score,[10],-0.654
O=C(NCC(F)(F)F)[C@@H]1c2ccccc2C(=O)N(Cc2ccccc2Cl)[C@H]1c1ccc(CO)cc1,composite z-score,[1],-0.234
same,z-score,[2],0.197 (inactive)
same,z-score,[3],0.072 (inactive)
same,z-score,[4],0.414 (inactive)
same,z-score,[5],-0.65 (inactive)
same,composite z-score,[6],-1.38
same,composite z-score,[7],-0.176
same,composite z-score,Torsin-1A (Homo sapiens) [8],-0.495
same,composite z-score,Torsin-1A (Homo sapiens) [9],0.986
same,composite z-score,[10],-0.59
COc1ccc(NN2C(C(O)c3cc(OC)c(OC)c(OC)c3)C=CC3C(=O)N(C4CCCCC4)C(=O)C32)cc1 (stereo not given),composite z-score,[1],0.866
same,z-score,[2],-1.6 (inactive)
same,z-score,[3],-0.272 (inactive)
same,z-score,[4],0.285 (inactive)
same,z-score,[5],0.907 (inactive)
same,composite z-score,[6],1.14
same,composite z-score,[7],0.294
same,composite z-score,Torsin-1A (Homo sapiens) [8],-0.125
same,composite z-score,Torsin-1A (Homo sapiens) [9],0.236
same,composite z-score,[10],0.377
O=C1O[C@H](c2ccccc2)[C@H](c2ccccc2)N2[C@H]1[C@@H](C(=O)NC[C@H](O)c1ccccc1)[C@]1(C(=O)Nc3ccc(C#CC4=CCCCC4)cc31)[C@H]2c1ccc(OCCO)cc1,composite z-score,[1],0.271
same,z-score,[2],-4.66 (inactive)
same,z-score,[3],-0.625 (inactive)
same,z-score,[4],0.0653 (inactive)
same,z-score,[5],-0.337 (inactive)
same,composite z-score,[6],0.635
same,composite z-score,[7],-0.0695
same,composite z-score,Torsin-1A (Homo sapiens) [8],0.257
same,composite z-score,Torsin-1A (Homo sapiens) [9],0.705
same,composite z-score,[10],1.11
Cc1cc(C)c(C(O)C2C=CC3C(=O)N(C)C(=O)C3N2N2CCCCC2)c(C)c1 (stereo not given),composite z-score,[1],0.423
same,z-score,[2],1.09 (inactive)
same,z-score,[3],-0.276 (inactive)
same,z-score,[4],-0.14 (inactive)
same,z-score,[5],0.56 (inactive)
same,composite z-score,[6],1.4
same,composite z-score,[7],0.233
same,composite z-score,Torsin-1A (Homo sapiens) [8],0.0592
same,composite z-score,Torsin-1A (Homo sapiens) [9],0.251
same,composite z-score,[10],0.375
Cc1ccc(S[C@]2(C(=O)O)CC(=O)N(Cc3cc(C(F)(F)F)cc(C(F)(F)F)c3)[C@@H]2c2ccc(CO)cc2I)cc1,composite z-score,[1],0.176
same,z-score,[2],-2.71 (inactive)
same,z-score,[3],0.519 (inactive)
same,z-score,[4],0.261 (inactive)
same,z-score,[5],0.859 (inactive)
same,composite z-score,[6],-0.718
same,composite z-score,[7],-0.106
same,composite z-score,Torsin-1A (Homo sapiens) [8],-1.1
same,composite z-score,Torsin-1A (Homo sapiens) [9],-0.3
same,composite z-score,[10],0.42
